Laboratory results published in ChEMBL document CHEMBL2218924, “A broad activity screen in support of a chemogenomic map for kinase signalling research and drug discovery” (Biochem J, 2013).

Legend:
[1] = molecular target: T1, Ephrin type-A receptor 3 (Homo sapiens) (UniProt P29320); conditions: at 10 µM
T1 sequence (whole entry): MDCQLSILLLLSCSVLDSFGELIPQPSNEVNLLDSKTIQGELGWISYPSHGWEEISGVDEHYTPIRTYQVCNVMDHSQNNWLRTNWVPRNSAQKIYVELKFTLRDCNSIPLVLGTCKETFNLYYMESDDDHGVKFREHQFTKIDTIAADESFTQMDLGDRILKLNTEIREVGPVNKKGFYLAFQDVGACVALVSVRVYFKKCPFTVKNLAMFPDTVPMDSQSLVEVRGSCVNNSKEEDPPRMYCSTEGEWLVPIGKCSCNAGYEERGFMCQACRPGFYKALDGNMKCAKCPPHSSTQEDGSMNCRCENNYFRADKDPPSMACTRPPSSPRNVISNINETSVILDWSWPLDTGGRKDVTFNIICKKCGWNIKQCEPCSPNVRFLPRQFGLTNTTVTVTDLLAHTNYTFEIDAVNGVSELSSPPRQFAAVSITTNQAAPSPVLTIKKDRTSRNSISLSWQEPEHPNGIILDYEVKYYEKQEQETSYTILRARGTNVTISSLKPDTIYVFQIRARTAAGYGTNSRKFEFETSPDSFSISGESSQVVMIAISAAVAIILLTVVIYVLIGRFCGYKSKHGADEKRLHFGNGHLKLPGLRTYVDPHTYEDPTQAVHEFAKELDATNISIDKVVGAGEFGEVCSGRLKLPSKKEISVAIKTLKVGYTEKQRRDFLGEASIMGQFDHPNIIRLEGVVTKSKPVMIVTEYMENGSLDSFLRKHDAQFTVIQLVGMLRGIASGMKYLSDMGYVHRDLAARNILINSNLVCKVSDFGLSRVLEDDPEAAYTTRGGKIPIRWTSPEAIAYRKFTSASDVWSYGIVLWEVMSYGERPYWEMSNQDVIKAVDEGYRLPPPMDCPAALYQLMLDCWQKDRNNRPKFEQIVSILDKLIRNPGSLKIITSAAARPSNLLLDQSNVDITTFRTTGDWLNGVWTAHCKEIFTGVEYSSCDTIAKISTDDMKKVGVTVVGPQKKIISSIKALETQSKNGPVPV

[2] = molecular target: Ephrin type-A receptor 4 (Homo sapiens) (UniProt P54764); conditions: at 1 µM
Chain of Ephrin type-A receptor 4 (Homo sapiens) (P54764 whole entry): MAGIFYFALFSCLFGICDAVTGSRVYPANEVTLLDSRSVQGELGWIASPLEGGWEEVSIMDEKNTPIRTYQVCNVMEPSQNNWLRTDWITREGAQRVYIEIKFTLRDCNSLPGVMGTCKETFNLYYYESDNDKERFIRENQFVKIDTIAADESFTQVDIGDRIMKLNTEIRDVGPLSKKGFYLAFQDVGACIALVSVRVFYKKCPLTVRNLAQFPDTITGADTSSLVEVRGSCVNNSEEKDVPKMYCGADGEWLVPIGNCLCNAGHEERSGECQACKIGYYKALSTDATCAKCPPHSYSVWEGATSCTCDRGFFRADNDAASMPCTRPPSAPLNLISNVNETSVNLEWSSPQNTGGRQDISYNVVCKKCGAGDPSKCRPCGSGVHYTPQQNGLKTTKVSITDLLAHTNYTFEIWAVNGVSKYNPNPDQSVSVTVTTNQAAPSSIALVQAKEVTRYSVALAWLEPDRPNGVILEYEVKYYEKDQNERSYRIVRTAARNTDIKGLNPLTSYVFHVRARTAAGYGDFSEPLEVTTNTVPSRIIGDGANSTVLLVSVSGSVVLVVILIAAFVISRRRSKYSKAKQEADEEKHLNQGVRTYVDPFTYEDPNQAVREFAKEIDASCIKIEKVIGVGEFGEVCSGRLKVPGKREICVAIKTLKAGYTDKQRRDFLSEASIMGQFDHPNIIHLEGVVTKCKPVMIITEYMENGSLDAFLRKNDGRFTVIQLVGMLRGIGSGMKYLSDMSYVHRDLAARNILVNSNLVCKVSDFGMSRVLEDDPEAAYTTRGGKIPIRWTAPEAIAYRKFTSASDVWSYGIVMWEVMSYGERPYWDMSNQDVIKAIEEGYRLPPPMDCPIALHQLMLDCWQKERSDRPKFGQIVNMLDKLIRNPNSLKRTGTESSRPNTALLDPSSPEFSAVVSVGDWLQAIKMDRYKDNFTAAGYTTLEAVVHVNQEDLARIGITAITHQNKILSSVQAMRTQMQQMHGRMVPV

[3] = molecular target: Ephrin type-A receptor 4 (Homo sapiens) (UniProt P54764); conditions: at 10 µM
[4] = molecular target: Ephrin type-A receptor 5 (Homo sapiens) (UniProt P54756); conditions: at 1 µM
Chain of Ephrin type-A receptor 5 (Homo sapiens) (P54756 whole entry): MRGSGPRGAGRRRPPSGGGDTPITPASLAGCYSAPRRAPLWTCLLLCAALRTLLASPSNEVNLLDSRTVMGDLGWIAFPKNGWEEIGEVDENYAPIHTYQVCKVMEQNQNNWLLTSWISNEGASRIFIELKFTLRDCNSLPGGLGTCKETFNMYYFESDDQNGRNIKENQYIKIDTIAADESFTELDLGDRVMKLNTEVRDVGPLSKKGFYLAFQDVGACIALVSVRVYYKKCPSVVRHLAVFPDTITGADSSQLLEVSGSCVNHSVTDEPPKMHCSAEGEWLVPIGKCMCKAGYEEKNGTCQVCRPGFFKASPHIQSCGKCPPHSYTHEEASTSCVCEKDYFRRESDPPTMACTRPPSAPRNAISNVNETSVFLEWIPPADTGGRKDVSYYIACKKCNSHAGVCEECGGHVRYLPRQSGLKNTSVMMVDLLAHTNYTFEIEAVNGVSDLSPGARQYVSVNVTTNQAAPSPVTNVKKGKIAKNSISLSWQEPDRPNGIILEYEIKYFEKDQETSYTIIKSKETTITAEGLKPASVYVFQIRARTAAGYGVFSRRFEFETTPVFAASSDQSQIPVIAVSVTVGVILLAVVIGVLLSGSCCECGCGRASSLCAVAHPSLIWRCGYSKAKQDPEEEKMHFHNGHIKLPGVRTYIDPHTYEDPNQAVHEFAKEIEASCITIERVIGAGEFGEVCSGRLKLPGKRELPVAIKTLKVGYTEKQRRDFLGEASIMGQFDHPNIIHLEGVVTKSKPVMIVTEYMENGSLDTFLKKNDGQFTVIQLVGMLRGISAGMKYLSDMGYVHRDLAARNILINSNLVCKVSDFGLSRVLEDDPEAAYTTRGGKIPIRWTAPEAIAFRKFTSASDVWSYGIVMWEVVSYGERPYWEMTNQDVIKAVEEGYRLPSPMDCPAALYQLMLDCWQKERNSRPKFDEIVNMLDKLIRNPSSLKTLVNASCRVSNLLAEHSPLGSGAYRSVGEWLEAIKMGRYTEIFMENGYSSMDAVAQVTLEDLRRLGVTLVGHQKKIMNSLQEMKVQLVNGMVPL

[5] = molecular target: Ephrin type-A receptor 5 (Homo sapiens) (UniProt P54756); conditions: at 10 µM
[6] = molecular target: Ephrin type-A receptor 7 (Homo sapiens) (UniProt Q15375); conditions: at 1 µM
Chain of Ephrin type-A receptor 7 (Homo sapiens) (Q15375 28-998 limits assumed): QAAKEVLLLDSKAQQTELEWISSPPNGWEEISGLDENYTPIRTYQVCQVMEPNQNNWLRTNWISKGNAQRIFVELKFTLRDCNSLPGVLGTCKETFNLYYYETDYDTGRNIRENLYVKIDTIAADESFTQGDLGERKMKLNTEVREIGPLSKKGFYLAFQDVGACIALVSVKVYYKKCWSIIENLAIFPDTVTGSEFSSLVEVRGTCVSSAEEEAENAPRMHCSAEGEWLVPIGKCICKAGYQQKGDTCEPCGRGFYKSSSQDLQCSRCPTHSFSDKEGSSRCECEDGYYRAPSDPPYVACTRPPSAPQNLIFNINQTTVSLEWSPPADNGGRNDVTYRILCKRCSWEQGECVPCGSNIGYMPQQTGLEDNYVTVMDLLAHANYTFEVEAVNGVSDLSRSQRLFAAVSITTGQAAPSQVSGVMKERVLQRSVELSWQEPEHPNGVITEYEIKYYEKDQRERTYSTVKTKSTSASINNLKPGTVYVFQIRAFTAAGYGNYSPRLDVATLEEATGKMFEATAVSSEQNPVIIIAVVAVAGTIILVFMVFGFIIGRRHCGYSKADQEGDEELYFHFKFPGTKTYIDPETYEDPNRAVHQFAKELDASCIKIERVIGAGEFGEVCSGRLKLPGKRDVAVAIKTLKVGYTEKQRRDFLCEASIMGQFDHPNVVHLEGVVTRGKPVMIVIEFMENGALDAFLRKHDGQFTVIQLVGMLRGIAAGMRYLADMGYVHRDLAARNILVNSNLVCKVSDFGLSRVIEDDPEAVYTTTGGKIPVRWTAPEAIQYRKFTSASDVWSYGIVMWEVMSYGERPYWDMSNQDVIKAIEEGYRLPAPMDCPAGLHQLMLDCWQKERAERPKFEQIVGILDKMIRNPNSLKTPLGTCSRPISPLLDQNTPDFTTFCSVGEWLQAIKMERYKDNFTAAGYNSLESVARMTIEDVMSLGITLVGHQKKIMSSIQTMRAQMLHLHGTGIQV

[7] = molecular target: Ephrin type-A receptor 7 (Homo sapiens) (UniProt Q15375); conditions: at 10 µM
[8] = molecular target: T2, Ephrin type-A receptor 8 (Homo sapiens) (UniProt P29322); conditions: at 1 µM
T2 sequence (whole entry): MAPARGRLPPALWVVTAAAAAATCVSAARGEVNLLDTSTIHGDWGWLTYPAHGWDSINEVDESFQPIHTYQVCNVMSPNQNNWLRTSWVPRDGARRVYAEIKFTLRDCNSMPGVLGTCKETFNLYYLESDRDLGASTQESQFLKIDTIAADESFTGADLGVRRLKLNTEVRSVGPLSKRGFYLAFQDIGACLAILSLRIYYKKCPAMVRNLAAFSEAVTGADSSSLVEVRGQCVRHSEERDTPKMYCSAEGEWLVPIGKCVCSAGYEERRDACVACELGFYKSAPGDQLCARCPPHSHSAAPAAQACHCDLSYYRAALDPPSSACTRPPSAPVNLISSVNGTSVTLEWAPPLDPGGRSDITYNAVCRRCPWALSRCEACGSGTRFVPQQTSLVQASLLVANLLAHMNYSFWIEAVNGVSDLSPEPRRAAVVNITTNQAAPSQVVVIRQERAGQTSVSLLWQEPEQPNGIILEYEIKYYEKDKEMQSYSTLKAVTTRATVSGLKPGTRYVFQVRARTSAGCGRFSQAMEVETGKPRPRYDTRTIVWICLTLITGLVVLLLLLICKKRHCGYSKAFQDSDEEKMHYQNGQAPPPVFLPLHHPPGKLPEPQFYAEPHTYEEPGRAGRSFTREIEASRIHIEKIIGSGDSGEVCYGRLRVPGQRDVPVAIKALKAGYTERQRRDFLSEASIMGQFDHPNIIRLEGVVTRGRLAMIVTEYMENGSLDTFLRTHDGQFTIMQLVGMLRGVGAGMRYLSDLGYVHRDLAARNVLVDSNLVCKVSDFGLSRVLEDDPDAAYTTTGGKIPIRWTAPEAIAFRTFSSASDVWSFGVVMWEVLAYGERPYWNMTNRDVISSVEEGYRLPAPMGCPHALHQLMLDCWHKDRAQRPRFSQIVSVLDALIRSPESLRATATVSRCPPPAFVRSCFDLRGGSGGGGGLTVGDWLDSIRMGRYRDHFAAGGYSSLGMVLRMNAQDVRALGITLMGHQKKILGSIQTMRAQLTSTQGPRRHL

[9] = molecular target: T2, Ephrin type-A receptor 8 (Homo sapiens); conditions: at 10 µM
[10] = molecular target: T3, Ephrin type-B receptor 1 (Homo sapiens) (UniProt P54762); conditions: at 1 µM
T3 sequence (whole entry): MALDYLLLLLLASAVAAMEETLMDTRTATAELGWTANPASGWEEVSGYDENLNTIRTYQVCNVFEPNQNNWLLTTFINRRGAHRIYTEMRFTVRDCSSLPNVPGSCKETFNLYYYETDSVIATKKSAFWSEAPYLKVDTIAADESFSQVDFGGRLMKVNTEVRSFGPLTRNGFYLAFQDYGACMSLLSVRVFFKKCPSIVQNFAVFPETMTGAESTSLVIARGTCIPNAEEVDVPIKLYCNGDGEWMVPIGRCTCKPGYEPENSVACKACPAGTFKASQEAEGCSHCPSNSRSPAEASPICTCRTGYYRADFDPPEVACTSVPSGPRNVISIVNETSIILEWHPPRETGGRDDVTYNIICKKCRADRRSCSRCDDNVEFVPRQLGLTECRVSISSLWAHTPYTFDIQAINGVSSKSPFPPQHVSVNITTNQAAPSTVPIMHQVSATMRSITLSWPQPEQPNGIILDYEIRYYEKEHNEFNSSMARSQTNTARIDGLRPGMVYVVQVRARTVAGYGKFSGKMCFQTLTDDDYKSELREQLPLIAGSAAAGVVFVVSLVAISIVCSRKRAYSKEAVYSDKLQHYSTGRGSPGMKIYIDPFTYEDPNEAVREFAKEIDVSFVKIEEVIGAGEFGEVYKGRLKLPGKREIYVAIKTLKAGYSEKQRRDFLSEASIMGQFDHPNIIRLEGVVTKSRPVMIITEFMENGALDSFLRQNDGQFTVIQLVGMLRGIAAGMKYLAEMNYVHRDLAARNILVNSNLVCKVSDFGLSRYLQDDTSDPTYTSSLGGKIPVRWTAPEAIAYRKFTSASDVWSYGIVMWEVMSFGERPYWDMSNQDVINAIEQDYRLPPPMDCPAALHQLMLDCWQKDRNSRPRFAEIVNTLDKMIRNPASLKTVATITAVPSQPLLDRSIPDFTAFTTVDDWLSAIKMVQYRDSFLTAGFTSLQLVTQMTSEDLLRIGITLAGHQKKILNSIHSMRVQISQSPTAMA

COc1cccc(-c2cc(=O)c3ccccc3o2)c1N
residual activity [1]: 108% | residual activity [2]: 109% | residual activity [3]: 108% | residual activity [4]: 118% | residual activity [5]: 96% | residual activity [6]: 98% | residual activity [7]: 97% | residual activity [8]: 105% | residual activity [9]: 104% | residual activity [10]: 118%
